Screens: PubChem, ICCB-Longwood Screening Facility, Harvard Medical School
MbtI inh: MbtI salicylate synthase inhibition | P9WFX0 | inhibition, % (test concentration not listed) | 0.89% of 100,000 active | purified MbtI enzyme, fluorescence intensity read-out; in the data active means inhibition mostly above about 56%, no sharp cut-off; inactive means mostly below about 77%
MenB inh: inhibitors of Mycobacterium tuberculosis MenB enzyme; inhibition, % (no concentration beside the values); P9WNP5; 0.43% of 100,000 active; MenB enzyme assay, absorbance read-out; in the data active means inhibition above about 21%, passing the limit was not always enough
Target sequence (P9WNP5 whole entry, looked up): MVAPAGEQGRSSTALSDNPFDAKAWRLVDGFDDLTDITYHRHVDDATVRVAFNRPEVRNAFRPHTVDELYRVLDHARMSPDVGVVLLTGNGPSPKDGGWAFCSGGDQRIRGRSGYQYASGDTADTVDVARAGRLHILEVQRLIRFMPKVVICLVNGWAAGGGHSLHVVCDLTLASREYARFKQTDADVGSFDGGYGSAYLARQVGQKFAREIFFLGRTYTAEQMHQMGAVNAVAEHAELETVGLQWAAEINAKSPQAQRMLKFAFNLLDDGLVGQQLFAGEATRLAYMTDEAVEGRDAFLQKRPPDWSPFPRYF
AID504770: E. coli YBA685 growth inhibition, screen for V. cholerae RctB inhibitors; 0.27% of 130,000 active; z-score (test concentration not listed); E. coli YBA685 rctB-dependent plasmid, OD600 growth, 3 h; active compounds read low; AID 504770; in the data active means z-score below about -2, passing the limit was not always enough
PV pol inh: poliovirus RNA polymerase inhibition; % elongation, % (compound at 16.7 µg/mL); poliovirus polymerase elongation, fluorescence polarization; active compounds read low; 0.66% of 150,000 active; in the data active means % elongation below about 90%
Large screens that a line does not name were inactive. Shown are actives, neighbours in structure and some others; about 1.5% of the full set was active somewhere.

O=C(CC(C(=O)O)N(Cc1ccccc1)Cc1ccccc1)c1ccc(Cl)cc1 (configuration not stated)	MenB inh 86, AID504770 -2.9 (no result: MbtI inh)
COc1cccc(OC)c1CN(C)C(=O)c1c(C(F)(F)F)ccnc1OC	none (no result: MbtI inh, MenB inh, PV pol inh)
O=S(=O)(c1cccc2cccnc12)N1CCCN(Cc2c(F)cccc2Cl)CC1	none (no result: MbtI inh, MenB inh, PV pol inh)
COc1ccc(N(CC(=O)O)S(=O)(=O)c2c(C)noc2C)cc1	none (no result: MbtI inh, MenB inh, PV pol inh)
Cc1ccc(OC(=O)C23CC4CC(CC(C4)C2)C3)cn1	MenB inh 42
OCCn1c(Cc2ccccc2)nc2ccccc21	none (no result: MenB inh)
Cn1c(CSc2cc(C(F)(F)F)nc3ccccc23)n[nH]c1=S	MbtI inh 65
O=C1CCCCCN1Sc1ccccc1	MbtI inh 69.6
COC(=O)c1cncc(Br)c1	none (no result: MbtI inh, MenB inh, PV pol inh)
S=c1nn[nH]n1C1CCCC1	none (no result: MbtI inh)
CC(C)C(C)(C#N)NC(=O)CSc1nnc(-c2cccc(S(=O)(=O)N3CCOCC3)c2)n1-c1ccc(F)cc1 (configuration not stated)	none
Cc1noc(C)c1CSc1ccccc1C(=O)OC(C)C(=O)N1CCOCC1 (configuration not stated)	none
C=CCn1c(COc2ccccc2)nnc1SCC(=O)N1CCc2ccccc21	none
CCN1C(=O)C2C(c3ccc(O)cc3)NC(CO)(C(=O)OC)C2C1=O (configuration not stated)	none
CCOC(Cn1c(CO)nc2ccccc21)OCC	none (no result: MbtI inh, MenB inh, PV pol inh)
CC(OC(=O)c1cccn1C)C(=O)Nc1ccc(Cl)cc1 (configuration not stated)	none
CCN(CC)Cc1cc(O)c(CN(CC)CC)cc1O	MbtI inh 94 (no result: MenB inh)
COC(=O)C1C(=O)CC(=O)CC1c1ccco1 (configuration not stated)	MenB inh 40
CC1c2cccc(O)c2CC2=C(O)C3(O)C(O)=C(C(N)=O)C(=O)C(N(C)C)C3C(O)C21 (configuration not stated)	AID504770 -4.05 (no result: MbtI inh)
COc1ccc(C(C(=O)NCc2cccs2)N(Cc2ccco2)C(=O)Cn2nnc(-c3cccs3)n2)cc1 (configuration not stated)	none
Nc1c2ccccc2nc2ccccc12 (tested in a mixture with another compound)	none
Cc1sc2nc3n(c(=O)c2c1-c1ccccc1)CCC3	PV pol inh 76
CC(C)c1nnc(SCC(=O)Nc2ccc(Cl)cc2)n1N	MbtI inh 89
O=C1C(c2cc(Cl)cc(Cl)c2)=C(O)c2ccccc21	MbtI inh 89
N#Cc1nc2[nH]c(-c3ccccc3)cc(=O)n2c1C#N	PV pol inh 90
O=C1C=CC(=O)N1C1CC1	MbtI inh 91, AID504770 -6
CC1CN(CC(=O)c2cccs2)CC(C)O1 (configuration not stated)	none
O=C(Nc1cc(C(F)(F)F)cc(C(F)(F)F)c1)C(=S)NCCNc1cccc2ccccc12	PV pol inh 71 (no result: MbtI inh)
COC(=O)Nc1scc2c1c(=O)oc1ccccc12	MbtI inh 71
CC(C)Cn1c(O)c(N=NC(=S)NC(C)C)c2ccccc21	none
Cc1cccc(CC(=O)NCc2ccc3[nH]c(C)cc3c2)c1	none
CN(C)C(=S)Nc1ccccc1OC(F)F	MbtI inh 88
CCOC(=O)N1CCC(NC(=O)CNC(=O)c2ccco2)CC1	AID504770 -2.7 (no result: MenB inh, PV pol inh)
N#Cc1cc(-c2ccccc2C(F)(F)F)no1	AID504770 -2.6
Clc1nc2c(Cl)cccc2s1	MbtI inh 58.7
c1cc2c(cc1CNc1ccc(N3CCCC3)cc1)OCO2	none
NNC(=O)Cc1ccccc1	none
CC1=C(O)C(=O)C=C2C1=CC=C1[C@@]2(C)CC[C@@]2(C)[C@@H]3C[C@](C)(C(=O)O)CC[C@]3(C)CC[C@]12C	MbtI inh 103
Cc1cc(C(=O)COc2ccc(F)cc2)c(C)n1-c1ccccc1	none (no result: MenB inh)
O=C1c2ccccc2-c2nc3ccccc3nc21	none
CCOC(=O)c1c(NC(=O)c2ccc(S(=O)(=O)N3CCC(C)CC3)cc2)sc2c1CCN(C)C2	PV pol inh 90 (no result: MbtI inh, MenB inh, AID504770)
N#CC(C#N)=C(N)COc1cccc(Cl)c1	none (no result: MbtI inh, MenB inh, PV pol inh)
COc1ccc(NC(=O)c2ccco2)cc1NC(=O)c1ccc(C)c(C)c1	none (no result: MbtI inh, MenB inh, AID504770)
Oc1ccc(C(=S)N2CCN(Cc3ccccc3)CC2)cc1	MbtI inh 93.9
Cc1nn(-c2ccccc2)c(Cl)c1C1N2CCCN1CC2 (configuration not stated)	MenB inh 33
Cc1ccc(Cl)cc1NC(=O)c1oc2c(c1C)-c1[nH]ncc1CC2	PV pol inh 78 (no result: MbtI inh, MenB inh, AID504770)
O=C1C2CCCCC2=NN1c1ccccc1 (configuration not stated)	MbtI inh 70.5
Cc1ccc(C(=O)C2CCN(C(=O)Cc3ccccc3)CC2)cc1	none
O=C(SC1=NCCc2ccccc21)c1ccccc1	none
CC(NCCC(=O)O)c1ccccc1 (configuration not stated)	MenB inh 34
Cc1csc(-c2ccc(Oc3ccc(Cl)cc3)nc2)n1	none (no result: MbtI inh, MenB inh, PV pol inh)
C/C(=C\C(=O)Nc1ccc(Cl)cc1)NCc1ccco1	none
CN1c2ccccc2N(C)C1c1ccc(O)cc1	PV pol inh 83
Nc1ccc(Oc2ccccc2)cc1	none
